Assay results published in PubChem BioAssay AID624296 (National Center for Advancing Translational Sciences (NCATS), 2012).
The campaign covered roughly 350,000 compounds. About 9,900 (2.8%) were called active. Inconclusive results (about 15%) are left out. What follows is part of a selection rich in actives, with near analogues and random picks from the rest. A number with no mark means an inactive call. The call rests on the fitted dose curve; in most records, active means well fitted activation curve with a large enough effect; inconclusive means small, poorly fitted or top-dose-only effect; inactive means no such curve, though single readings can be large or run the other way.

Experiment: A quantitative high throughput screen for small molecules that induce DNA re-replication in MCF 10a normal breast cells. Further: nearly all actives have a fitted effect of over 50% in size. On activity, positive = re-replication: % of control where 0% means no effect.
Conditions: MCF 10A DNA re-replication, Hoechst nuclear intensity, 48 h; series mostly up to 46.1 µM; activity, positive = re-replication: at the top concentration
Potency means the concentration at half of the fitted maximal effect.

SMILES | activity, positive = re-replication | Potency
S=C(NCc1ccco1)NCc1ccccc1Cl | 2.77% | –
Cc1cccc(-c2nc3ccccc3c(=O)n2NC(=O)Cc2ccc(Cl)cc2)c1 | 11.1% | –
Cc1ccc(C(=O)NCCNC(=O)c2cnccn2)cc1 | -3.55% | –
O=C(O)CCCC(=O)Nc1ccccc1-n1ccnc1 | -7.39% | –
Cc1cccn2c(=O)c3cc(C(=O)NC4CCCCC4)sc3nc12 | 1.95% | –
Cc1cc(C)c2nc(N3CCCC3)c(C#N)cc2c1 | 13.7% | –
Cc1nnc(NC(=O)/C=C/c2ccco2)s1 | 4.48% | –
CC(=O)c1ccc(OCCCC(=O)Nc2ccc(C)c(S(=O)(=O)N3CCOCC3)c2)cc1 | 6.11% | –
Cc1[nH][nH]c(=O)c1C(c1ccc(-c2ccc(Cl)cc2)o1)c1c(C)[nH][nH]c1=O | – | 20.6 µM (active)
COc1cccc2sc(N(CCCN(C)C)C(=O)CCS(=O)(=O)c3ccccc3)nc12 | – | 6.51 µM (active)
COc1ccccc1C(=O)CSc1cccc[n+]1[O-] | -2.14% | –
O=C(Cc1ccc(NC(=O)C2CCCN(C(=O)CCc3ccccc3)C2)cc1)Nc1ccc(C(=O)N2CCOCC2)cc1 (centres undefined) | -4.89% | –
O=C(O)C(CCc1ccccn1)c1ccccc1 (centres undefined) | -18.4% | –
O=C(O)c1ccc(NC(=O)C2CCCCC2)cc1 | 0.989% | –
COc1ccccc1C1=CC(=O)C[C@H](c2ccc(F)cc2)C1 | -0.998% | –
CC1CCC(CN2CCN=C2N(C)C)CC1 (centres undefined) | 2.36% | –
CCOC(=O)N(Cc1ccccc1)C1CC1 | -3.86% | –

SMILES | activity, positive = re-replication | Potency
N/C(=N\OC(=O)c1ccc2c(c1)OCO2)c1ccc(Br)cc1 | 0.704% | –
CC(C)=CCc1ccc(O)c(=O)cc1C(C)C | – | 20.6 µM (active)
COc1ccc(NC(=O)[C@H](NC(=O)[C@@H]2Cc3ccccc3CN2)c2ccccc2)cc1 | 1.04% | –
O=C(COC(=O)COc1cccc(F)c1)NCC1CCCCC1 | 4.24% | –
O=C(COC(=O)c1cccnc1Cl)NC12CC3CC(CC(C3)C1)C2 | 9.09% | –
CCOC(=O)c1ccccc1NS(=O)(=O)c1c(C)nc2sccn2c1=O | -0.74% | –
CC(=O)c1c(C)oc2ccc(NS(=O)(=O)c3ccc(C(=O)O)cc3)cc12 | 0.106% | –
CCOc1ccccc1/C=N/Nc1nc2ccccc2o1 | 1.17% | –
COc1ccc(-c2cc(-c3ccc(N)cc3)nc(N)c2C#N)cc1OC | – | 23.1 µM (active)
COc1ccc(C(CNC(=O)c2cccc(S(=O)(=O)Nc3ccc(Br)cc3)c2)N(C)C)cc1 (centres undefined) | 0.244% | –
CCCCNc1c(-c2cccc(Sc3ccc(OC)cc3)c2)nc2ccccn12 | – | 18.4 µM (active)
CCN(/N=C/c1ccccc1)c1cc(=O)n(C)c(=O)[nH]1 | -8.5% | –
COc1ccc(-c2nnc(-c3ccc4ccccc4c3)o2)cc1 | 1.89% | –
CC(C)N(Cc1nnc(-c2ccccc2Br)o1)C(=O)c1cc(Cl)nc2ccccc12 | -0.578% | –
O=C(Nc1ccc(Cl)cc1)c1cc2nc(C3CC3)cc(C(F)(F)F)n2n1 | – | 16.4 µM (active)
CC(C#N)(NC(=O)CN1CCN(S(=O)(=O)c2cc(C(F)(F)F)ccc2Cl)CC1)C1CC1 (centres undefined) | 6.07% | –
Cc1ccccc1NC(=O)CSC(=O)c1ccccc1 | 17.3% | –
